Screens as filed in PubChem BioAssay.
Sm TGR inh = inhibitors of Schistosoma mansoni thioredoxin glutathione reductase | purified TGR, DTNB reduction, TNB absorbance 405 nm | actives 3% (n = 360,000) | Potency, µM (doses to about 114 µM), without a hit: at the top dose activity change, negative = inhibition, most hits filed as inhibitors; further: nearly all actives have a fitted effect of over 60% in size
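Kinetic colorimetric format: TGR-catalysed, NADPH-driven DTNB reduction monitored via TNB absorbance. Enzyme dispensed at 20 nM; compound exposure 15 min at room temperature before reaction start.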
LmPK inhibitor = blocks Leishmania mexicana pyruvate kinase activity | purified LmPK, Kinase-Glo ATP luminescence, 1 h | Q27686 | AID 1721 | Potency, µM (series often up to 57.5 µM), without a hit: at the top dose activity change, negative = inhibition, actives largely listed as inhibitors | actives 0.37% (n = 290,000)
Target sequence (Q27686 whole entry, looked up): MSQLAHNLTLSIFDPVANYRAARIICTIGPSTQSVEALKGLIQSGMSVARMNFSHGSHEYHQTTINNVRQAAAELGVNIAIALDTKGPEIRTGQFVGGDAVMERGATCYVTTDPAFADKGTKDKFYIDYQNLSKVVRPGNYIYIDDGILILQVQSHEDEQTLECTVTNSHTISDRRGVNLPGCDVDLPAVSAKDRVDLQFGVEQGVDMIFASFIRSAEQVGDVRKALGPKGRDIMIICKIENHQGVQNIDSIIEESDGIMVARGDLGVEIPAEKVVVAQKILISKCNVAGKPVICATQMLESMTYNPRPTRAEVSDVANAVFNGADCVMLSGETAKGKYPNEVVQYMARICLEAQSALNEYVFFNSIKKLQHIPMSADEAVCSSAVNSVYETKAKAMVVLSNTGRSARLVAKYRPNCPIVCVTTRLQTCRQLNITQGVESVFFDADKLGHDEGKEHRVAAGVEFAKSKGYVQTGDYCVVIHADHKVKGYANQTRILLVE
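Kinase-Glo luminescence read after 1 h RT reaction of 0.1 nM LmPK with 0.5 mM PEP and 0.1 mM ADP. Activity scaled between uninhibited and enzyme-free controls.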
Tb PYK inh = blocks Trypanosoma brucei pyruvate kinase | Q57TT1 | TbPYK enzyme, Kinase-Glo Plus ATP luminescence, 45 min | Potency, µM (highest dose often 76.8 µM), without a hit: at the top dose activity, negative = inhibition, hits mostly inhibitors | actives 0.12% (n = 410,000); further: nearly all actives have a fitted effect of over 50% in size
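ADP (130 uM final) triggers the TbPYK reaction after compound addition; incubation is 45 min at room temperature. Kinase-Glo Plus is then added and luminescence imaged. Normalized data are fitted to concentration-effect curves.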
RE007 growth inh = less growth of the S. pombe RE007 Vpr strain; S. pombe RE007 Vpr strain, BacTiter-Glo ATP luminescence, 24 h; Potency, µM (doses to about 92.2 µM), without a hit: top-dose activity change, negative = less growth, usual class: inhibitors; actives 0.21% (n = 360,000); AID 651644; active means well fitted falling curve with a large enough effect; inconclusive means small, poorly fitted or top-dose-only effect; inactive means no such curve, though single readings can be large or run the other way; further: nearly all actives have a fitted effect of over 50% in size
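Fission yeast RE007 carrying one integrated HIV-1 vpr copy, seeded at OD 0.01 in PMG+AL medium with 23 nL pinned compound. Grown 24 h at 30 degrees; viability read by BacTiter-Glo luminescence after 5 min.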
An asterisk follows results filed as active; ? = inconclusive; . = no result given; [ ] = another dose, or the depositor's remark. The list is not random: actives were taken first. Their share in the collection is about 3%. Unless noted, the call rests on the fitted dose curve; in most records, active means well fitted curve in the direction sought with a large enough effect; inconclusive means small, poorly fitted or top-dose-only effect, or another doubt; inactive means no such curve, though single readings can be large; an effect the other way counts as inactive or inconclusive. On the % scale 0 is the no-effect control and ±100 the full control effect; potency means the concentration at half of the fitted maximal effect.

SMILES	Sm TGR inh	LmPK inhibitor	Tb PYK inh	RE007 growth inh
CCCC(C)C(=O)OCC(=O)Nc1ccc(Br)cc1 (configuration not stated)	45µM*	13%	.	.
COc1cc2c(cc1OC)C(c1cc(Br)ccc1F)N(C(=O)CCl)CC2 (configuration not stated)	0.79µM*	0%	4%	.
Cc1ccnc(SC2CC(=O)N(c3ccc(Cl)cc3)C2=O)n1 (configuration not stated)	50µM*	0%	-9%	6%
O=C(CCC(=O)c1ccc(F)cc1)OC1CCOC1=O (configuration not stated)	50µM*	5%	4%	1%
O=C(OCC(COC(=O)c1cccnc1)(COC(=O)c1cccnc1)COC(=O)c1cccnc1)c1cccnc1	.	.	2%	.
CCCn1c(=O)c2sccc2n2c(CCCC(=O)Nc3ccccc3F)nnc12	1%	.	1%	.
CC(=O)Nc1cccc(N2C(=O)CC(N3CCC(C(=O)N4CCCCC4)CC3)C2=O)c1 (configuration not stated)	20µM*	-6%	-9%	12%
COc1ccc(C(NC(=O)C2CCN(CCCOc3ccccc3)CC2)c2cccs2)cc1 (configuration not stated)	.	.	4%	13%[18.4 µM]
CCc1nnc(NC(=O)c2nc(S(=O)(=O)Cc3ccc(C)cc3)ncc2Cl)s1	32µM*	2%	-13%	-17%
O=C1Oc2ccccc2C(=O)C1C(CC(O)c1ccc(-c2ccc(Br)cc2)cc1)c1ccccc1 (configuration not stated)	.	.	0%	.
O=c1[nH]c(=O)n(-c2cccc(Cl)c2)c(O)c1/C=N/c1ccccn1	79µM*	-2%	-9%	17%
O=C1N(c2ccccc2)C[C@@H]2C[C@@H](c3cccs3)N3CCC[C@@]123	16µM*	-5%	-4%	13%
Cc1cccc(N2CCN(C(=O)Cn3cccc3)CC2)c1C	50µM*	4%	-1%	-7%
C=CCN1C(=O)/C(=C/c2ccc(-c3ccc(F)cc3)o2)SC1=S	25µM*	-6%	-3%	4%[18.4 µM]
c1cc(N2CCCCC2)nc(N2CCCCC2)n1	.	.	9%	-10%
COc1ccccc1N1CCN(Cc2ccc(F)cc2)CC1	-18%	0%	-7%	-11%
CCOC(=O)C1CCN(C(=O)Nc2ccc3c(c2)nc(C)n3C)CC1	2%	-4%	1%	6%
CCOc1ccc(C(=O)CCN2CCCCC2)cc1	0.32µM*	-2%	-7%	35µM*
COc1ccccc1CNC(=O)COC(=O)/C=C/c1ccc(OC(F)F)c(OC)c1	-1%	.	1%	-11%
Cc1ccc(-c2noc(-c3ccc(N4CCCC4)c([N+](=O)[O-])c3)n2)cc1	-14%	.	1%	.
CC(C)c1ccccc1NC(=O)Nc1nnc([C@@H]2C[C@H](O)[C@@H](CO)O2)s1	.	.	1%	-4%
NCCCn1c(C(=O)c2cc(Cl)c(N)c(Cl)c2)c2ccc([N+](=O)[O-])cc2[n+]1[O-]	40µM*	.	0%	-15%
CN(C)c1cc(-c2ccc(Cl)cc2)oc(=O)c1Cl	-21%	4%	8%	18%
CCN(C(=O)COC(=O)/C=C/c1c(C)nn(-c2ccccc2)c1C)c1c(N)n(Cc2ccccc2)c(=O)[nH]c1=O	.	.	-3%	-17%
CC1=CC(=O)c2ccccc2C1=O	28µM*	2%	1%	-25%[18.4 µM]
SMILES	Sm TGR inh	LmPK inhibitor	Tb PYK inh	RE007 growth inh
CCN1CCN(CC2COc3ccccc3O2)CC1 (configuration not stated)	2%	3%	1%	-4%
COc1ccccc1N1CCN(c2ccc(=O)n(CC(=O)O)n2)CC1	-1%	.	-1%	.
O=C(CCS(=O)(=O)c1ccc(Br)cc1)Nc1ccc2c(c1)OCO2	40µM*	4%	-7%	13%
CC(=O)[C@@]1(O)CC[C@H]2[C@@H]3C=C(Cl)C4=CC(=O)CC[C@]4(C)[C@H]3CC[C@@]21C	.	.	2%	.
CCN(Cc1cccs1)C(=O)CN1C(=O)NC(c2ccccc2)(c2ccccc2)C1=O	-7%	.	1%	-2%
Cc1ccc2c(c1)cc(C)c1nnc(SCC(=O)NCc3ccco3)n12	-23%	4%	2%	0%
CCOC(=O)N1CCc2c(sc3c2c(=O)n(Cc2ccccc2)c(=O)n3CC(=O)Nc2ccc(C)cc2C)C1	17%	.	3%	.
O=C(Nc1ccc(F)cc1F)c1cc(-c2ccco2)nc2ccccc12	11µM*	9%	?	-16%
Cc1[nH]c2ccccc2c1C(C#N)(C#N)C1C(=O)c2ccccc2C1=O	45µM*	-28%	2%	-19%
CC(C)CCn1c(=O)c2sccc2n2c(CCCC(=O)NC3CCC(C)CC3)nnc12 (configuration not stated)	0%	.	-4%	.
CN1C(=O)C(=Cc2ccc(N3CCOCC3)o2)C(=O)N(C)C1=O	?	-7%	-1%	-1%
Cc1ccc(-c2nc3c(c(SCC(=O)N4CCOCC4)n2)Cc2c(CO)cnc(C)c2O3)cc1	35µM*	8%	-1%	10%
O=C(O)C(c1ccccc1)N1C(=O)/C(=C\c2ccc(-c3ccccc3Cl)o2)SC1=S (configuration not stated)	14µM*	0%	2%	-10%
CCOc1ccc2oc(=O)cc(CN3CCN(c4cc(C)ccc4C)CC3)c2c1	-1%	.	-2%	.
O=C(N[C@@H]1CCC(=O)N(CC[C@H](Sc2ccccc2)c2ccccc2)CC1)OCc1ccccc1	-1%	-1%	-5%	-23%
Cc1ccc(NC(=O)C(C)Sc2nc(-c3ccccc3)c(C#N)c(=O)[nH]2)c(C)c1 (configuration not stated)	-3%	.	0%	.
O=C(O)C1=C[C@@H](c2ccc(C(F)(F)F)cc2)C[C@@H](OCc2ccc(CO)cc2)O1	40µM*	-1%	-14%	3%
COc1ccc(CN(C)Cc2c(O)ccc3ccccc23)cc1	3.2µM*	9%	2%	-14%
CCOc1ccc(N2C(=O)CC(N3CCN(c4ccc([N+](=O)[O-])cc4)CC3)C2=O)cc1 (configuration not stated)	10µM*	0%	-5%	-4%
Cc1ccc(C)c(-n2c(-c3ccc4c(c3)OCO4)n[nH]c2=S)c1	24%	4µM*	5µM*	-3%
O=C(C1=C(O)C(=O)N(c2ncccn2)C1c1cccc(Cl)c1)c1ccco1 (configuration not stated)	45µM*	1%	-1%	-17%
COCCCn1c(SCC(=O)n2c(C)c(C)c3ccccc32)nnc1-c1ccoc1C	45µM*	1%	-6%	-7%
CN(C)c1ccc(NC2=C(Cl)C(=O)c3ccccc3C2=O)cc1	8.9µM*	-28%	?	?
Cc1oc(-c2ccccc2F)nc1CS(=O)CC(=O)NCc1ccc(F)cc1 (configuration not stated)	?	-2%	6%	-11%
CCN(CC)Cc1cc(C(=O)O)c(-c2ccccc2)o1	-17%	-3%	-2%	10%
